# From PubChem BioAssay
# HPGD block: inhibitors of human 15-hydroxyprostaglandin dehydrogenase (HPGD); P15428; purified HPGD, NADH fluorescence kinetic, PGE2 substrate; Potency, µM, for the others: at the highest dose activity change, negative = inhibition, most hits filed as inhibitors; 150,000 compounds, 4.3% hits; active means well fitted inhibition curve with a large enough effect, not every such curve was filed as active; inconclusive means small, poorly fitted or top-dose-only effect, or another doubt; inactive means no such curve, though single readings can be large or run the other way
# Target sequence (P15428 whole entry, looked up): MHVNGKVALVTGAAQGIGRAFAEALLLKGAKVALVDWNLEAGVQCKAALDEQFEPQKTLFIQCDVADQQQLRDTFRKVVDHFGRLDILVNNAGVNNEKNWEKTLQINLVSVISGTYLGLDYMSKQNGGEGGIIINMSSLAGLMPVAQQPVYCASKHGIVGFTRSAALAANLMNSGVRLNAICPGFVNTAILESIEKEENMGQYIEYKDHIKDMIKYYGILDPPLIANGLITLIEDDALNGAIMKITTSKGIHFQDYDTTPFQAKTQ
#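 20 nM HPGD preincubated 15 min at room temperature with compound in 50 mM Tris-HCl pH 8, 0.01% Tween 20. Started with 1 mM NAD+ and 30 uM prostaglandin E2; NADH fluorescence (360/450 nm) read 5 times over 30-s intervals, last minus first.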
# LMNA splice mod: modulators of lamin A splicing; HeLa LMNA splicing GFP/RFP minigene ratio, 48 h; Potency, µM (top dose mostly 46.1 µM), inactives show at the highest dose ratio change, negative = inhibition, usual class: inhibitors; 200,000 compounds, 0.01% hits; AID 1487; active means well fitted inhibition curve with a large enough effect in the signal ratio, with a control signal flat, not every such curve was filed as active; inconclusive means small, poorly fitted or top-dose-only effect, or effect the other way, or a change in a side signal; the % refers to the signal ratio
#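 S3 HeLa cells stably expressing lamin A-EGFP splicing minigene plus DsRed2, 600 cells/well, 48 h compound exposure at 37C. Laser-scanning cytometry; analysed as GFP (500-530 nm)/RFP (575-640 nm) total intensity ratio; 0.5% DMSO vehicle.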
# IMPase Li cell: cell-permeable IMPase inhibitors with lithium potentiation | Potency, µM (series often up to 59.4 µM), for the others: at the top dose activity, negative = IMPase inhibition, usual class: inhibitors | AID 1457 | 210,000 compounds, 0.35% hits | CHO-M1 cells, IP1 TR-FRET (IP-One), carbachol + lithium;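 further: IP1 builds up when IMPase is blocked and the TR-FRET signal falls; plate controls were basal vehicle for no effect and high inhibitor control for full effect; nearly all actives have a fitted effect of over 50% in size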
#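 CHO cells stably expressing M1 receptor (2000/well, cultured 16–30 h) treated 30 min at 37C with compound plus low lithium. Cytosolic IP1 by TR-FRET (665/620 ratio and 620 channel) after 10 min lysis; AC50 by Hill fit.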
# ALDH1A1 inh: blocks purified human ALDH1A1 activity | AID 1030 | P00352 | Potency, µM (doses to about 75.3 µM), for the others: top-dose activity, negative = inhibition, usual class: inhibitors | 220,000 compounds, 7.3% hits | Purified ALDH1A1, NADH fluorescence, propionaldehyde substrate; active means well fitted inhibition curve with a large enough effect, not every such curve was filed as active; inconclusive means small, poorly fitted or top-dose-only effect, or another doubt; inactive means no such curve, though single readings can be large or run the other way;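 further: plate controls were no enzyme wells and a reference inhibitor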
# Target sequence (P00352 whole entry, looked up): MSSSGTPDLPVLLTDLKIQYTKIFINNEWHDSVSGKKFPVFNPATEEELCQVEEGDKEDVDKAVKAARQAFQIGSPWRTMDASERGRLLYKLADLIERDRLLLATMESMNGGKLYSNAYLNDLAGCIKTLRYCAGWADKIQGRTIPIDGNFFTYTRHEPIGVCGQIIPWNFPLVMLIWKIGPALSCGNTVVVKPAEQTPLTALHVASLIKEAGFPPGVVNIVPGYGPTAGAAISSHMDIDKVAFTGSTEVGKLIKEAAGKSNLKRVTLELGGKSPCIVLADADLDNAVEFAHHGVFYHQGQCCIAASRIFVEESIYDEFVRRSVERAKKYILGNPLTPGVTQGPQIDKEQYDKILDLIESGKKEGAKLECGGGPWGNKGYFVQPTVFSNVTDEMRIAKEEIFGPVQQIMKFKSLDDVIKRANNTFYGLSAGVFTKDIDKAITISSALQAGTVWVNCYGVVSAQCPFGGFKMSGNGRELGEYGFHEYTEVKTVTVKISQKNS
# KinaseGlo FLuc: counter-screen: inhibitors of Kinase-Glo firefly luciferase; 200,000 compounds, 0.28% hits; Q27757; Potency, µM (top dose mostly 38.3 µM), for inactives: top-dose activity change, negative = inhibition, actives largely listed as inhibitors; Kinase-Glo luciferase, ATP luminescence, 8 min; AID 1379; further: nearly all actives have a fitted effect of over 60% in size
#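 Luminescence was the read-out, taken after 8-minute incubation at ambient temperature. Luciferase turned over luciferin with 10 uM ATP in imidazole pH 7.2 buffer containing KCl, MgCl2, Tween 20 and BSA.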
# * = called active by the depositor; ? = inconclusive; . = not tested or not shown; ! = not confirmed by another sample; [ ] = dose if it differs, or a comment. Rows were chosen to be rich in hits. Some 9% of all compounds tested hit in one or more screens of this group. Unless noted, the call rests on the fitted dose curve; in most records, active means well fitted curve in the direction sought with a large enough effect; inconclusive means small, poorly fitted or top-dose-only effect, or another doubt; inactive means no such curve, though single readings can be large; an effect the other way counts as inactive or inconclusive. Unless noted, on the % scale 0 is the no-effect control and ±100 the full control effect; potency means the concentration at half of the fitted maximal effect.
SMILES,HPGD block,LMNA splice mod,IMPase Li cell,ALDH1A1 inh,KinaseGlo FLuc
O=C(Nc1ccc2c(c1)OCO2)c1ccc(Cl)s1,15.8µM*,-5.1%,-9.8%[38.3 µM],?,?
CCOC(=O)c1c(C)[nH]c(C)c1S(=O)(=O)N1CCCC(C(=O)Nc2ccc(OC)c(OC)c2)C1 (stereo not drawn),.,14.7%[46 µM],.,.,.
CCn1c(-c2ccccc2)c[nH]c1=S,-28.3%,4.7%,-4.2%[38.3 µM],28.2µM*,1.3%
O=C(C[n+]1ccn(CCCNP2(=O)C=C(c3ccccc3)OC(c3ccccc3)=C2)c1)c1cccs1,.,-0.8%[46 µM],5.1%,14.1µM*,0.7%
CC(C)(C)c1ccc(S(=O)(=O)NCCc2ccncc2)cc1,-14.1%,?,2.6%[38.3 µM],?,7.7%
Cc1ccccc1Nc1nc(N)nc(CSc2nnnn2-c2ccccc2)n1,-14.2%,2.2%,21.3%[38.3 µM],12.6µM*,-2.6%
COc1cccc(OC)c1C(=O)Nc1cc(Cl)ccc1N1CCOCC1,-2.5%,-5.3%,-0.4%,-4.2%,1.4%
O=C(Nc1cccs1)NC1CCCC1,31.6µM*,-1.9%,22.4%[38.3 µM],7.08µM*,-10.9%
N#Cc1c(/N=C/N2CCOCC2)sc2c1CCCCC2,-19.5%,1.5%,-18.6%[38.3 µM],14.1µM*,4.6%
CCC(C)[C@H](NC(=O)N1CCC(C)CC1)C(=O)OC (stereo partly drawn),.,.,.,4.6%,.
CCN(CC)c1ccc(/C=c2/sc3nnc(-c4ccccc4C)n3c2=O)cc1,-9.0%,10.0%,10.0%[38.3 µM],9.8%,4.1%
N/C(=N\OC(=O)CCCCCN1C(=O)c2ccccc2C1=O)c1ccccc1,12.6µM*,-12.7%,16.7%,?,9.0%
COc1ccccc1/C=C/C=N/n1c(-c2ccncc2)n[nH]c1=S,14.1µM*,?,14.2%,4.1%,0.5%
Cc1cc(C)cc(-n2cccc2/C=C2/C(=N)N3C(=NC2=O)SN=C3S(C)(=O)=O)c1,.,-13.1%[46 µM],-0.6%,5.01µM*,3.0%
CN1CCN(C(=O)/C(=C\c2cccs2)NC(=O)c2ccco2)CC1,0.3%,0.9%,6.0%,4.8%,1.8%
O=C(O)Cn1ncc2ccccc2c1=O,.,.,-5.5%,1.1%,-1.7%
COc1ccccc1N1CCN(C(=O)c2oc3ccccc3c2NC(=O)C(C)Oc2ccccc2)CC1 (stereo not drawn),.,-2.0%[46 µM],.,.,.
Cc1cc2c(N)cccc2nn1,-23.4%,10.5%,82.1%[38.3 µM],3.98µM*,-11.9%
CCCCCCN=C(C)c1ccccc1O,.,.,.,1.1%,.
Cc1cccc(-c2nc3c4ccccc4n(CC(=O)Nc4cc(F)ccc4F)c(=O)n3n2)c1,.,14.3%[46 µM],.,.,.
Oc1cc2c(cc1O)C(c1ccccc1)CNCC2 (stereo not drawn),?,-28.5%,23.3%,?,-9.7%
Cc1cc(C(F)(F)F)nn1CC(=O)NCc1cccs1,.,.,4.3%,-6.3%,-1.0%
CSc1cccc(NC(=O)Nc2ccccc2OCc2cc(=O)n3cc(C)ccc3n2)c1,.,-5.9%[46 µM],.,.,.
CC1(C)CC(=O)c2sc(NC(=O)c3ccc4ncsc4c3)nc2C1,?,-6.9%,13.1%[38.3 µM],3.55µM*,-0.1%
COc1ccc(-c2cc(C(=O)OCC(=O)NC(C)C)c3ccccc3n2)cc1,.,5.9%[46 µM],-0.6%,?,-4.2%
SMILES,HPGD block,LMNA splice mod,IMPase Li cell,ALDH1A1 inh,KinaseGlo FLuc
O=C(CN1CCN(Cc2ccccc2)CC1)N/N=C\C=C/c1ccco1,-12.0%,2.1%,-0.1%,?,1.7%
CCC(OC(=O)c1nsc(Cl)c1Cl)C(=O)NC(C)(C)C (stereo not drawn),.,4.1%[46 µM],0.9%,-2.0%,0.6%
CCOC(=O)C1(Cc2ccc(OC)cc2)CCN(S(C)(=O)=O)CC1,.,.,10.7%,18.1%,-0.7%
O=S(=O)(/N=C(\c1ccccc1F)N1CCCCC1)c1ccccc1,-7.6%,?,4.9%,-4.4%,2.5%
COc1c(CO)cc(CO)cc(CO)c1=O,-3.4%,.,-10.7%,-3.4%,-0.6%
CC1=C(C(=O)Nc2ccccc2)C(c2ccncc2)n2nnnc2N1 (stereo not drawn),.,0.4%,.,?,.
COc1ccc(N2C(=O)CC(N3CCOCC3)C2=O)cc1 (stereo not drawn),-8.7%,0.3%,26.3%[38.3 µM],25.1µM*,1.7%
O=c1c(-c2ccc(F)cc2)nc2cnc(Nc3ccccc3)nc2n1Cc1cccs1,-2.9%,.,-10.1%,191.5%,-4.2%
Cc1ccc(C(O)C2=CCCC2=O)cc1 (stereo not drawn),-4.2%,.,6.5%,-6.1%,0.9%
O=C(c1cc2nc(-c3ccc(F)cc3)cc(C(F)(F)F)n2n1)N1CCCCC1c1cccnc1 (stereo not drawn),.,?,14.0%,14.1µM*,-0.6%
CCCCNc1nc(C)nc2c1nc(C)n2CCC,-7.5%,.,6.0%,3.4%,-1.6%
CC1CCN(CCC(=O)N2CCCc3c2c(=O)oc2ccc(O)cc32)CC1,-1.0%,?,1.4%[38.3 µM],2.24µM*,-0.5%
Clc1ccc(N/N=C/c2cccnc2)cc1,-12.0%,?,-4.2%,25.1µM*,-0.2%
O=S(=O)(c1cccc(F)c1)N1CCC(CO)(Cc2cccc(F)c2)CC1,.,?,9.1%,-8.0%,2.1%
COc1cccc(NC(=O)COC(=O)c2ccc(S(=O)(=O)NCc3ccco3)cc2)c1,-3.4%,-1.4%,15.5%[38.3 µM],5.0%,20.1%
COc1ccc(NC(=O)c2cc(-c3cc(C)ccc3O)n[nH]2)cc1Cl,3.16µM*,1.4%,-1.7%[38.3 µM],5.5%,-1.1%
CCc1c(C)sc2nc(C(C)C)nc(SCC(=O)N3CCc4ccccc4C3)c12,-18.7%,-7.9%,31.7%[38.3 µM],-8.3%,3.3%
N#CC1=C(SCC(=O)NC23CC4CC(CC(C4)C2)C3)NC(=O)C(C#N)C12CCCCC2 (stereo not drawn),-22.2%,?,8.8%,1.12µM*,2.5%
O=C1c2ccccc2S(=O)(=O)N1Cc1nnc(-c2ccccc2Br)o1,-16.8%,-5.2%,-1.2%,?,0.1%
COc1ccc(C(C#N)N2CCC(c3ccccc3)=N2)cc1OC (stereo not drawn),.,?,3.4%,2.24µM*,0.8%
Cc1cc(/C=C2/NC(=O)NC2=O)c(C)n1-c1ccc(N2CCOCC2)cc1,.,-11.1%[46 µM],11.5%,?,1.2%
O=C(c1nc2ccccc2s1)N1CCN(c2ccccn2)CC1,-7.2%,-8.7%,35.6%[38.3 µM],?,1.1%
COc1ccc(-c2cc(C(=O)N3CCCCC3)no2)cc1OC,14.1µM*,1.9%,2.9%[38.3 µM],-8.8%,-4.8%
Cc1ccccc1-n1nnnc1SC(C)C(=O)NC1CCCc2ccccc21 (stereo not drawn),-11.8%,-13.9%,9.1%,4.47µM*,1.8%
